Records with an inconclusive call do not appear. Calls of active or inactive are those of the source. The calls were made as follows: active = hit-call score of the fitted dose curve at least 0.9, where 1 is the maximum; inconclusive = response in the unintended direction; inactive = score below 0.9.

Chain of Estrogen receptor (Homo sapiens) + Estrogen receptor beta (Homo sapiens) (P03372 whole entry, looked up, the tested form may be a part): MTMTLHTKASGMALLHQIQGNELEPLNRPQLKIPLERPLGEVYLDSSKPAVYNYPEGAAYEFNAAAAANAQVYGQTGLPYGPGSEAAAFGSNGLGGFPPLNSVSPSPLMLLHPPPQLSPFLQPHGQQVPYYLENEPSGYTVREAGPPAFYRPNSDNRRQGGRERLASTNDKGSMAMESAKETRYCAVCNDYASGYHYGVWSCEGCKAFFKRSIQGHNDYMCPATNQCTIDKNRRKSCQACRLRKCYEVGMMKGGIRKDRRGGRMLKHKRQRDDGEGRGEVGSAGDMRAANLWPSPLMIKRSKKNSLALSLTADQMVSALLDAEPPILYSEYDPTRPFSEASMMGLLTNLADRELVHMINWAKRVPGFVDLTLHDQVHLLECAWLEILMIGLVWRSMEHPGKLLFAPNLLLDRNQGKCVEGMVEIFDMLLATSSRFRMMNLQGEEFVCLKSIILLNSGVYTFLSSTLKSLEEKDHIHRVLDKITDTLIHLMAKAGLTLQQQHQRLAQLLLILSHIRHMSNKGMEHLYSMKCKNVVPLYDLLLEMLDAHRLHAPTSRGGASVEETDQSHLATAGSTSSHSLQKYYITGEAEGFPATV
Chain of Estrogen receptor (Homo sapiens) + Estrogen receptor beta (Homo sapiens) (Q92731 whole entry, looked up, the tested form may be a part): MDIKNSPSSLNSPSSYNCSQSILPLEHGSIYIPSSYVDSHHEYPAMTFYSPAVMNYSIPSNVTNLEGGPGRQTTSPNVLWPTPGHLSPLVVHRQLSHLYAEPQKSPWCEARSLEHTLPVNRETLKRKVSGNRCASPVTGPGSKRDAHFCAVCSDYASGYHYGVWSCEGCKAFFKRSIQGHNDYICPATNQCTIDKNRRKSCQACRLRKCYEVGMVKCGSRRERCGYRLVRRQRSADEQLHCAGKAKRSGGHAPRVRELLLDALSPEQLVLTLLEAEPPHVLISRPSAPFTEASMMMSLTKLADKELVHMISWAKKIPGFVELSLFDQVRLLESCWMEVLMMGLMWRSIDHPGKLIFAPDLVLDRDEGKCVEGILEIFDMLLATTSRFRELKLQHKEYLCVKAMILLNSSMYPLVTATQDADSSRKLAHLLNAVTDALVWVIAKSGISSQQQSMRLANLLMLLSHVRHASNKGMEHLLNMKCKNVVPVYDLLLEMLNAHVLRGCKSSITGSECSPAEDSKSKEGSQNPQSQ
Chain of Androgen Receptor/SRC-1 Co-activator, AR (gene 367) (P10275 whole entry, looked up, the tested form may be a part): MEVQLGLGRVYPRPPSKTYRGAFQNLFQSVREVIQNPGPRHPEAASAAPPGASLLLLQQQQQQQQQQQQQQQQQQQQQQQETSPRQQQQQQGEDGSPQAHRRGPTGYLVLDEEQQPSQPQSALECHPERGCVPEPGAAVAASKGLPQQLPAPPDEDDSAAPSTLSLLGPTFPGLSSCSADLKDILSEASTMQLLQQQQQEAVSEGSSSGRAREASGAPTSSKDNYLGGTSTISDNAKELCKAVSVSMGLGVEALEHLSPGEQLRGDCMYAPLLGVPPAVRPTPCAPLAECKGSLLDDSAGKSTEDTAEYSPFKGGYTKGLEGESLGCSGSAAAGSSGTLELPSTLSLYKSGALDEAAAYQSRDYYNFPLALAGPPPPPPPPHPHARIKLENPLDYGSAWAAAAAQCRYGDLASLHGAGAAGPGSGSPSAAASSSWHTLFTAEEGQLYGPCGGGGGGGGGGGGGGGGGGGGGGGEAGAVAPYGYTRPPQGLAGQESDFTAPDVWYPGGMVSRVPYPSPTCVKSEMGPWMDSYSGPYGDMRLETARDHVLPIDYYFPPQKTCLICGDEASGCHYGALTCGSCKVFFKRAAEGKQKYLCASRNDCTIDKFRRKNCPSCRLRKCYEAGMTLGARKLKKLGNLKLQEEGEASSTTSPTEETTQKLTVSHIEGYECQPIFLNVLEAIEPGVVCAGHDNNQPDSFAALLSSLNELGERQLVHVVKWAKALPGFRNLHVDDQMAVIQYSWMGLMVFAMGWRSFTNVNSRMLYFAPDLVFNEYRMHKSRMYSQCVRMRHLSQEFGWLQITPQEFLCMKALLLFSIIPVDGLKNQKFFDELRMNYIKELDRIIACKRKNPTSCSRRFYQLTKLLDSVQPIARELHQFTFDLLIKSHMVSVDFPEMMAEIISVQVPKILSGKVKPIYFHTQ

The first assay addresses Estrogen receptor (Homo sapiens) + Estrogen receptor beta (Homo sapiens) (UniProt P03372+Q92731). As to the kind of experiment: OT_ER_ERaERb_0480: Odyssey Thera (OT) 8-hour HEK293T Protein-Complementation Assay for Estrogen Receptor-alpha/-beta Heterodimer (AID 2283352). The method in brief:
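HEK293T cells expressing ER-alpha/ER-beta LBD fusions to complementary reporter fragments were dosed with compound for 8 hours. Heterodimer formation was read as increased nuclear (agonist) or nuclear plus cytoplasmic (antagonist) mean fluorescence intensity versus DMSO vehicle.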
As for `[Na+]`, the outcome was inactive.

For the compound `CN(C)C(=O)Nc1ccccc1`, the result was inactive.

Turning to `c1ccc2scnc2c1`, the result was inactive.

Take `CC(=O)c1ccc(O)cc1`: the outcome was inactive.

As for `CC(C)(C)C1CCC(O)CC1` (configuration not stated), the result was inactive.

Take `CCC(C)(CCCC(C)C)OC(C)=O` (configuration not stated): the outcome was inactive.

As for `CCCO`, the result was inactive.

Regarding `C=CC(C)CCCC(C)(C)O` (configuration not stated), the result was inactive.

`FC(F)(F)c1ccc(Cl)c(Cl)c1`: the result was inactive.

`CC(=O)OC(C)(C)C`: the result was inactive.

In general, AC50 refers to the midpoint of the concentration-response curve, whichever way the signal moves. On to `CC(=O)C1=C(C)[C@@H]2C[C@@]3(C1)[C@H](C)CC[C@H]3C2(C)C`, for which the AC50 is 12.4 µM (active).

With `CCCCC(CC)COCCO` (configuration not stated), the outcome was inactive.

Consider `c1ccc(Cc2ccccc2)cc1`, for which the AC50 is 50 µM (active).

With `CCCCCCCCCO`, the result was inactive.

As for `CCCCN(CCCC)CCCCCCN(CCCC)CCCC`, the result was inactive.

As for `CN(C)C`, the result was inactive.

As for `CCCC1CCC(=O)CC1`, the outcome was inactive.

For the compound `CC(CCO)CC(C)(C)C` (configuration not stated), the result was inactive.

As to `COC(=O)c1ccc(C(=O)OC)cc1`, the outcome was inactive.

Consider `CCCCCCCCCCOC(=O)c1ccccc1C(=O)OCCCCCCCC`, for which the result was inactive.

For the compound `CC(C)N(c1ccccc1)C(C)C`, the result was inactive.

Turning to `COc1ccc2[nH]cc(CCNC(C)=O)c2c1`, the outcome was inactive.

Consider `CCCC(O)C(CC)CO` (configuration not stated), for which the outcome was inactive.

As to `CCCO[Si](OCCC)(OCCC)OCCC`, the AC50 was 38.3 µM (active).

For the compound `CC1COC(=O)O1` (configuration not stated), the result was inactive.

For the compound `CCCCOCCOCCO`, the result was inactive.

On to `CCC(C)COC(=O)CC(C)C` (configuration not stated), for which the outcome was inactive.

In the case of `C=CCCCCCCCCC(=O)OCC`, the outcome was inactive.

As for `CCCCCCCCCCCCN1CCOCC1`, the concentration at half-maximal activity (AC50) is 50 µM (active).

Regarding `O=C(OCc1ccccc1)c1ccccc1O`, the AC50 was 46 µM (active).

A further assay addresses Androgen Receptor/SRC-1 Co-activator, AR (gene 367) (UniProt P10275). As to the kind of experiment: OT_AR_ARSRC1_0480: Odyssey Thera (OT) 8-hour HEK293T Protein-Complementation Assay for Androgen Receptor/SRC-1 Co-activator (AID 2283354).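 Also: hits raise the complementation signal above DMSO so AC50 marks enhancers.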 The method in brief:
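Split-Venus PCA, stable HEK293T, AR/SRC-1 fusions; 8 h exposure. Readout: 488nm N/C fluorescence ratio, ≥400 cells/image; fitted upward vs DMSO baseline.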
On to `CC1=CCC(C(C)(C)O)CC1` (configuration not stated), for which the compound was classed as inactive.

Regarding `COC(=O)c1cccc(C(=O)OC)c1`, the compound was called inactive.

`FC(F)(F)c1ccc(Cl)c(Cl)c1`: the result was inactive.

Turning to `CC(CCO)CC(C)(C)C` (configuration not stated), the compound was called inactive.

With `OC[C@H]1O[C@@H](O[C@H]2[C@H](O)[C@@H](O)[C@H](O)O[C@@H]2CO)[C@H](O)[C@@H](O)[C@H]1O`, the compound was called inactive.

In the case of `CCCCCCCCCCOC(=O)c1ccccc1C(=O)OCCCCCCCC`, the outcome was inactive.

For `CC1COC(=O)O1` (configuration not stated), the compound was called inactive.

(Values after PubChem BioAssay (EPA / NIEHS).)
